Screening results as filed in PubChem BioAssay.
CHRM1 agonist – agonists of human M1 muscarinic receptor; P11229; CHO-K1 hM1, Fluo-8 calcium fluorescence, agonist mode; 0% DMSO, 100% acetylcholine EC100; activation, % at 3 µM; 360,000 compounds, 0.33% hits; AID 588814;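 active means activation above the run's mean compound activation plus 3 SD, cut at about 16% in these data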;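 further: peak over basal fluorescence ratio within a 140 s kinetic read after compound addition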
Target sequence (P11229 whole entry, looked up): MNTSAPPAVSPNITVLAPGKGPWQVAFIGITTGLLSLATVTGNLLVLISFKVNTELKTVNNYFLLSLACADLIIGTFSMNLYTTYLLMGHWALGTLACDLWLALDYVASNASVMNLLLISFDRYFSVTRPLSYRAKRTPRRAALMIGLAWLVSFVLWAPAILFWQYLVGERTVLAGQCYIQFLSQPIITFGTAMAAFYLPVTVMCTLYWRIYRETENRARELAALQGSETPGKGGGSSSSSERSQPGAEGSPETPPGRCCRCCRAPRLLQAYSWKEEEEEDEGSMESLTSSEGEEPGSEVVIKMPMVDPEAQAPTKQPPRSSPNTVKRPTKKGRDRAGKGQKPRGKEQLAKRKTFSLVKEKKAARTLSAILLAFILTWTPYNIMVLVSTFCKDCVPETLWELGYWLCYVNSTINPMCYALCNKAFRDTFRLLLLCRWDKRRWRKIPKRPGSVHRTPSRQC
M1 PAM – potentiates human M1 receptor response to acetylcholine | CHO-K1 hM1, Fluo-8 calcium fluorescence, ACh EC20; 0% = ACh EC20, 100% = maximal ACh | AID 588819 | 360,000 compounds, 0.088% hits | activation, % at 3 µM | P11229; in the data active means activation above about 19%, passing the limit was not always enough
CHO-K1 Ca PAM – counter-screen for M1 PAMs: effect in parental CHO-K1 cells | ATP EC20, Fluo-8 calcium fluorescence; 0% at ATP EC20, 100% at ATP max | activation, % at 3 µM | 360,000 compounds, 0.02% hits;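 active means activation above the run cutoff, the mean activation of all test compounds plus 3 SD, cut at about 40% in these data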;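 further: peak over basal fluorescence ratio in a 140 s read after ATP addition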
CHO-K1 Ca antag – counter-screen for M1 antagonists: effect in parental CHO-K1 cells. ATP-induced calcium, Fluo-8 fluorescence. inhibition, % at 3 µM. 360,000 compounds, 0.6% hits;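 active means inhibition above a per-plate cutoff, the plate's mean sample inhibition plus 3 SD, cut at about 24% in these data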
CHRM1 antagonist – human CHRM1 antagonism | P11229 | CHO-K1 hM1, Fluo-8 calcium fluorescence, ACh EC80 antagonist | inhibition, % at 3 µM | 360,000 compounds, 1.3% hits | AID 588852;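 active means percent inhibition above its own plate's cutoff, namely the mean of that plate's compound wells plus 3 SD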;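 further: peak over basal fluorescence ratio during 140 s after agonist addition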
M1 ag parental – nonselective activator or artifact in parental CHO-K1 cells. Fluo-8 calcium fluorescence; scaled to maximal ATP response, vehicle zero. activation, % at 3 µM. 360,000 compounds, 0.48% hits. AID 602248; in the data active means activation above about 15%;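 further: untransfected CHO-K1 host cells lacking M1 receptor as counterscreen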
Hits are given with their value; - = inactive; . = no result given. Sampled rows, rich in hits. Any-hit rate of the full collection: about 2.3%.

SMILES	CHRM1 agonist	M1 PAM	CHO-K1 Ca PAM	CHO-K1 Ca antag	CHRM1 antagonist	M1 ag parental
CCCNc1cc(=S)nc(N)[nH]1	-	-	-	-	-	-
O=C(CN1C(=O)NC2(CCCC2)C1=O)NNC(=O)c1ccc(Br)cc1	-	30	-	-	-	-
Nn1c(-c2cccc(O)c2)nnc1-c1cccc(O)c1	-	-	-	-	-	-
CCc1ccc(OC(C)C(=O)Nc2ccc(S(=O)(=O)Nc3nccs3)cc2)cc1 (stereo not given)	17	-	-	-	-	-
Cc1ccc(CNc2nc(C)cs2)cc1	-	-	-	-	-	-
NC1=NC[C@H](Cc2ccc(O)cc2)N1CCC12CC3CC(CC(C3)C1)C2	-	-	-	-	37.2	-
O=S(=O)(NC1CCCC1)c1ccc(S(=O)(=O)N2CCc3ccccc32)cc1	-	-	-	-	-	16
CCOc1ccc(NC(=O)COc2ccc(C(=O)NCc3cccnc3)cc2OC)cc1	-	-	-	-	-	-
Cc1cc(C(=O)Nc2ccon2)ccc1[N+](=O)[O-]	-	-	-	-	-	21.4
O=C(COc1ccc2c(c1)OCO2)Nc1ccccc1F	-	-	-	-	-	-
CN1CCN(CCc2nc3cc(NC(=O)COc4ccc(Cl)cc4)ccc3n2C)CC1	-	-	-	26	-	-
C[N+]1(CC2COC3(CCCCC3)O2)CCCC1 (stereo not given)	-	-	-	-	-	-
O=C(Nc1cccc(Cl)c1)Nc1nnc(-c2ccncc2)s1	-	-	-	33.1	-	-
C=CCN1CCN(C(=O)c2cc3c(s2)CCCC3)CC1	-	-	-	-	-	-
Cc1ccc(OCCCN2C(=O)C(=O)c3cccc(C)c32)cc1	-	-	-	-	-	-
O=C(c1cc(-c2cccs2)nn1-c1ccccc1)N1CCN(S(=O)(=O)c2ccccc2)CC1	-	-	-	-	28	-
CCN(CC1CCCN(CCc2cccc(F)c2)C1)C(=O)c1cc(C)oc1C (stereo not given)	-	-	-	-	43	-
CCCCOc1ccc(C(=O)NCC(=O)N2CCN(C(=O)c3ccco3)CC2)cc1	-	-	-	-	-	-
CNc1oc(-c2ccc(Cl)cc2)nc1P(=O)(c1ccccc1)c1ccccc1	-	-	49	-	-	-
OCCN1CCN(CC/C=C2/c3ccccc3CSc3ccccc32)CC1	-	-	-	-	-	-
CN(CC1CCCN(CCc2cccc(C(F)(F)F)c2)C1)C(=O)c1cc2ccccc2o1 (stereo not given)	-	-	-	-	52	-
Cc1cc(C)nc(NC(=NCc2ccc3c(c2)OCO3)NC(=O)Nc2ccccc2)n1	-	-	-	-	32	-
CC(C)(C)c1cc(/C=N/NC(=O)C[n+]2ccccc2)cc(C(C)(C)C)c1O	-	-	-	-	-	-
CCC(C)N(C(=O)Cn1nnc(-c2ccc(F)cc2)n1)C1CCS(=O)(=O)C1 (stereo not given)	-	-	-	-	-	-
CCCCCCn1cc(CN2CC(N(C)CC)CS2(=O)=O)nn1 (stereo not given)	.	.	-	-	.	-
SMILES	CHRM1 agonist	M1 PAM	CHO-K1 Ca PAM	CHO-K1 Ca antag	CHRM1 antagonist	M1 ag parental
Cn1ccnc1C1CCCCN1Cc1nc(-c2ccc3c(c2)OCO3)no1 (stereo not given)	-	-	-	-	59	-
COc1ccc(CCNC(=O)c2cc3cc(F)ccc3nc2C)cc1OC	-	-	-	-	-	15.5
O=C(CN(Cc1ccccc1Cl)S(=O)(=O)c1ccc(Cl)cc1)N/N=C/c1ccc(C(=O)O)cc1	-	-	-	-	-	-
CN(C)S(=O)(=O)c1ccc(Cl)c(NC(=O)CSc2nc3c(cc2C#N)C(=O)CCC3)c1	-	-	-	-	-	16.6
COc1ccc(-n2c(SCCNCCO)nc3sc4c(c3c2=O)CCCC4)cc1	-	-	-	-	-	-
Nc1nnc(SCc2ccc(Cl)cc2)s1	-	-	-	-	28.0	-
COc1cccc(C(=O)C2CCCN(Cc3cccc(OCCO)c3)C2)c1 (stereo not given)	-	-	-	-	-	-
Cc1ccc(S(=O)(=O)NCCC(=O)N2CC(C)OC(C)C2)cc1C (stereo not given)	-	-	-	-	-	-
CC(C)S(=O)(=O)c1csc(C(=O)Nc2ccc(F)cc2)c1N	-	-	-	-	-	21
Cn1c(=Nc2ccc(N3CCOCC3)cc2)ccc2ccccc21	-	-	-	-	47.8	-
O=C(Nc1nc2c(F)cc(F)cc2s1)C1CC1	-	-	-	31.4	-	-
CC(Sc1nc2ncc(Cl)cc2[nH]1)C(=O)Nc1ccc(C(N)=O)cc1 (stereo not given)	-	-	-	-	-	-
OC(C#CCN1CCOCC1)(c1ccccc1)C1CC1 (stereo not given)	-	-	-	-	-	-
O=C(c1cc(COc2ccc(F)cc2Cl)on1)N1CCC(c2ccncc2)CC1	-	-	-	-	-	-
CC1(C)N=C(N)N=C(N)N1c1ccc(CCCCc2ccccc2)cc1	-	-	-	-	57	-
CCOc1ccc(Nc2cc(Nc3ccccc3OCC)nc(C=C(C#N)C#N)n2)cc1	-	-	-	-	-	15.5
Cn1c(CCN2CCCCC2)nc2cc(NS(=O)(=O)c3ccccc3)ccc21	-	-	-	-	-	-
CC(CCc1ccc(O)cc1)N1CCC(Oc2ccc(C(=O)N3CCCC3)cc2)CC1 (stereo not given)	-	-	-	-	-	-
O=C(COc1ncnc2ccccc12)N1CCN(S(=O)(=O)c2ccc(Cl)cc2)CC1	-	-	-	63	-	-
Cc1ccc(OC(F)F)c(NC(=O)Nc2cccc(C(F)(F)F)c2)c1	-	-	-	-	27.7	-
O=C(c1ccc(S(=O)(=O)Nc2ccccc2F)cc1)N1CCN(c2ccccn2)CC1	-	-	-	-	51	-
CC(/C=N/NC(=O)c1sc(N)nc1C)=C\c1ccccc1	25	-	-	-	-	-
O=S(=O)(NC1CCCCC1N1CCCCC1)c1ccccc1 (stereo not given)	-	-	-	-	-	-
Cc1c(C(=O)NCc2ccccc2C(F)(F)F)sc(=O)n1Cc1ccc2ccccc2c1	-	-	-	-	-	-
Cc1cccc(N2CCN(C(=O)c3ccc(S(=O)(=O)N(C)c4ccccc4)cc3)CC2)c1C	-	-	-	-	-	-
SMILES	CHRM1 agonist	M1 PAM	CHO-K1 Ca PAM	CHO-K1 Ca antag	CHRM1 antagonist	M1 ag parental
CCN(CC)c1ccc(/C=C2/C(=O)c3ccc(C(=O)O)cc3C2=O)cc1	186.4	-	-	56.4	76.2	62.2
O=C(Nc1cccc(Cl)c1)Nc1csc([N+](=O)[O-])c1	-	-	-	-	-	16
CCCS(=O)(=O)N1CCCC(C(=O)NCCN(Cc2ccccc2)C(C)C)C1 (stereo not given)	-	-	-	31.9	-	-
CC(C)(C)C(=O)/C=c1\s/c(=C\c2ccc(-c3ccc([N+](=O)[O-])cc3)o2)c(=O)n1CC(=O)NC(N)=O	23	-	-	26	39	16
COc1cc(C2C(C#N)=C(N)N(Nc3ccccc3)C3=C2C(=O)CC(C)(C)C3)ccc1OCc1cccc(F)c1 (stereo not given)	-	-	-	33	-	-
Cc1cc(C)c2c(=O)[nH]c(SCC(=O)N3CCOCC3)nc2n1	-	-	-	-	-	16.9
